# According to PubChem BioAssay (NCATS):
# Records with an inconclusive call do not appear. Activity calls are given as the source filed them. Peptide text beside a SMILES is read from it.
# Experiment: qHTS for identification of novel therapeutic agents for treatment of microphthalmiaassociated transcription factor (MiT) renal cell carcinoma (RCC) (AID 1963991)
# Conditions: CellTiter-Glo, 48 h; for z-score: stronger effect = lower value
# Excerpt: PI: Marston Linehan Ph.D.
# Urologic Oncology Branch, Center for Cancer Research (CCR)
# National Cancer Institute (NCI), National Institute of Health (NIH), Bethesda, Maryland
# MiT-Renal Cell Carcinoma (RCC) is characterized by genomic translocations involving microphthalmia-associated transcription factor (MiT) family members TFE3, TFEB, or MITF. MiT-RCC represents a specific subtype of sporadic RCC that is predominantly seen in young patients and can present with heterogeneous histological features making diagnosis challenging. Moreover, the disease biology of this aggressive cancer is poorly understood and there is no accepted standard of care therapy for patients with advanced disease. Tumor-derived cell lines have been established from human TFE3-RCC providing useful models for preclinical studies. TFE3-RCC tumor derived cell lines and their tissues of origin were characterized by IHC and gene expression analyses. An unbiased high-throughput drug screen was performed to identify novel therapeutic agents for treatment of MiT-RCC. Potential therapeutic candidates were validated in in vitro and in vivo preclinical studies. Mechanistic assays were conducted to confirm the on-target effects of drugs. The results of a high-throughput small molecule drug screen utilizing three TFE3-RCC tumor-derived cell lines identified five classes of agents with potential pharmacological efficacy, including inhibitors of phosphoinositide-3-kinase (PI3K) and mechanistic target of rapamycin (mTOR), and several additional agents, including the transcription inhibitor Mithramycin A. Upregulation of the cell surface marker GPNMB, a specific MiT transcriptional target, was confirmed in TFE3-RCC and evaluated as a therapeutic target using the GPNMB-targeted antibody-drug conjugate CDX-011. […] The results of the high-throughput drug screen and validation studies in TFE3-RCC tumor-derived cell lines have provided in vitro and in vivo preclinical data supporting the efficacy of the PI3K/mTOR inhibitor.
# SEQUENCE No. (e.g., 1, 2, 3, etc.); […] (e.g., Cells, Incubation, Reagent, etc.); VALUE; DESCRIPTION.
# 1; Cells; 3 uL; white, solid-bottom Grenier assay plate.
# 2; Compounds; 23 nL; Kalypsis pin-tool (Wako USA).
# 3; Incubation; 48 hr; 37 C, 5% CO2, 95% humidity.
# 4; Reagent; 3 uL; CellTiter-Glo reagent (Promega).
# 5; Incubation; 15 min; room temperature.
# 6; Detection; Luminescence; ViewLux plate reader (PerkinElmer).
# NOTES (numbers refer to Sequence numbers above)
# 1. Quantitative high-throughput screening (qHTS) of 1912 pharmacologically defined small molecule compounds was conducted on three TFE3-fusion cell lines bearing three different fusion partners (UOK109, UOK124, UOK145). Briefly, 500 cells in complete growth media were plated into white, solid-bottom, 1536-well tissue culture treated plates (Grenier Cat. 789173-F) using a Multidrop Combi cassette dispenser.
# 2. Twenty-three nanoliter of 1912 pharmacologically defined small molecule compounds of the NCATS Mechanism Interrogation PlatE (MIPE) version 4.0 were added to each assay plate using a Pintool Dispenser (Wako) equipped with 1536 pin head.
# 3. Plates were covered with stainless steel gasketed lids and incubated for 48 hours at standard cell culture conditions.
# 4. Viability was assessed by adding 3uL of CellTiter-Glo detection reagent (Promega).
# 5. Plates were covered with gasket lids and incubated for 15 minutes at room temperature.
# 6. Luminescence was measured on a ViewLux plate reader (PerkinElmer). Post-screen data processing used DMSO controls as 100% viability and empty wells as 0% viability and dose response curve fitting was done for all 11 concentrations for each compound.
# [1] = TFE3-RCC UOK109 viability, measured here: UOK109 Z-AUC
# [2] = TFE3-RCC viability, measured here: UOK124 Z-AUC
# [3] = TFE3-RCC viability, measured here: UOK145 Z-AUC
# Potency means the concentration at half of the fitted maximal effect.
SMILES,"Potency (TFE3-RCC UOK109 viability, active = Z-AUC below -0.8 in all three lines)",z-score [1],z-score [2],z-score [3]
CC(=O)O[C@H]1C(=O)[C@@]2(C)C([C@H](OC(=O)c3ccccc3)[C@]3(O)C[C@H](OC(=O)[C@H](O)[C@@H](NC(=O)c4ccccc4)c4ccccc4)C(C)=C1C3(C)C)[C@]1(OC(C)=O)CO[C@@H]1C[C@@H]2O (stereo not given in full),41.8 nM (active),-1.4,-1.86,-1.46
O=C(CS(=O)Cc1ccco1)NCC=CCOc1cc(CN2CCCCC2)ccn1 (stereo not given),–,0.673,0.332,0.715
CC(C)(S)[C@@H](N)C(=O)O,–,0.813,0.506,1.37
COc1ccc2cc([C@H](C)C(=O)O)ccc2c1,–,1.29,0.689,0.68
COC(=O)[C@H](Cc1ccccc1)NC(=O)[C@@H](N)CC(=O)O (H-Asp-Phe-OMe),–,0.591,0.672,0.618
O=c1c(O)c(-c2ccc(O)cc2O)oc2cc(O)cc(O)c12,–,0.0602,0.591,-0.0945
Cc1c(OCC(F)(F)F)ccnc1CS(=O)c1nc2ccccc2[nH]1 (stereo not given),–,0.51,0.775,0.275
Nc1cc(C(Cl)=C(Cl)Cl)c(S(N)(=O)=O)cc1S(N)(=O)=O,–,1.83,0.22,0.781
COC(=O)C1=C(C)NC(C)=C(C(=O)OCCCN2CCC(c3ccccc3)(c3ccccc3)CC2)C1c1cccc([N+](=O)[O-])c1 (stereo not given),–,1.29,0.568,0.759
CC(C)c1nc(CN(C)C(=O)N[C@H](C(=O)N[C@@H](Cc2ccccc2)C[C@H](O)[C@H](Cc2ccccc2)NC(=O)OCc2cncs2)C(C)C)cs1,–,-0.114,-0.388,0.0556
N=C(N)c1ccc2cc(OC(=O)c3ccc(N=C(N)N)cc3)ccc2c1,–,0.107,-0.0134,0.0541
O=c1c(O)c(-c2cc(O)c(O)c(O)c2)oc2cc(O)cc(O)c12,–,0.252,0.375,-0.367
CCOc1cc(CC(=O)N[C@@H](CC(C)C)c2ccccc2N2CCCCC2)ccc1C(=O)O,–,0.724,0.688,0.737
